From PubChem BioAssay (EPA / NIEHS) come the findings set out here.

The structures appear in SMILES notation. “And” between values parts separate entries of the source, which are not always exact repeats. Equal entries are not always repeated. Records with an inconclusive call do not appear. Some structures have more than one record in an assay (separate samples or runs), and their calls can disagree. The source made the active and inactive calls. The calls were made as follows, unless noted: active = hit-call score of the fitted dose curve at least 0.9, where 1 is the maximum; inconclusive = response in the unintended direction; inactive = score below 0.9.

The target of experiment [1] is Estrogen receptor beta (Homo sapiens) (UniProt Q92731). In words: ATG_hERb_XSP2: Attagene TRANS-FACTORIAL Multi-Species (XSP2) HepG2 Assay for human Estrogen Receptor (ERb) (AID 2283813).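 Also: actives raise reporter mRNA above DMSO so AC50 reflects agonist induction.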 In short, it runs like this: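 HepG2 cells transiently transfected with GAL4-UAS reporter units and chimeric human ERb-Gal4, 24 h exposure. Reporter mRNA quantified by RT-PCR with FAM labelling, HpaI digestion and capillary electrophoresis; gain of signal versus DMSO.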

Experiment [2] concerns the target zebrafish Estrogen Receptor (ER1), esr1 (gene 259252) (UniProt P57717). In words: ATG_zfER1_XSP2: Attagene TRANS-FACTORIAL Multi-Species (XSP2) HepG2 Assay for zebrafish Estrogen Receptor (ER1) (AID 2283816). In short, it runs like this: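 HepG2 cells transiently transfected with a GAL4-UAS reporter and a chimeric zebrafish ER1-Gal4 construct, dosed 24 h. Reporter mRNA quantified by RT-PCR, labelling, HpaI digestion and capillary electrophoresis, relative to DMSO.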

Experiment [3] addresses chicken Estrogen Receptor (ERa), ESR1 (gene 396099) (UniProt P06212). In words: ATG_chERa_XSP2: Attagene TRANS-FACTORIAL Multi-Species (XSP2) HepG2 Assay for chicken Estrogen Receptor (ERa) (AID 2283817).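 Also: actives raise reporter signal above DMSO so AC50 reflects ER activation.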 The method, boiled down: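 HepG2 cells transiently transfected with multiplexed GAL4-UAS reporter units expressing chimeric chicken ERa-Gal4; 24 h compound exposure. Reporter mRNA measured by RT-PCR with 6-FAM labelling, HpaI digestion and capillary electrophoresis; gain-of-signal fitted versus DMSO.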

Experiment [4] deals with zebrafish Estrogen Receptor (ER2a), gene 317734. In words: ATG_zfER2a_XSP2: Attagene TRANS-FACTORIAL Multi-Species (XSP2) HepG2 Assay for zebrafish Estrogen Receptor (ER2a) (AID 2283818).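 Also: hits raise reporter mRNA so AC50 reflects activation of zebrafish ER2a.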 The method, boiled down:
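HepG2 cells transiently transfected with GAL4-UAS reporter units and chimeric zebrafish ER2a-Gal4, exposed 24 h; medium contains 3 nM 6-alpha-fluorotestosterone and 1.5 nM norgestrel. Reporter mRNA quantified by RT-PCR, HpaI digestion, capillary electrophoresis; gain versus DMSO.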

The subject of experiment [5] is frog Estrogen Receptor (ER), gene 398734. In words: ATG_frER1_XSP2: Attagene TRANS-FACTORIAL Multi-Species (XSP2) HepG2 Assay for frog Estrogen Receptor (ER) (AID 2283821).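 Also: hits raise reporter mRNA above DMSO baseline so potency means agonist or activator.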 The method, boiled down: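 HepG2, transient MRTU transfection, chimeric NR-GAL4/UAS reporters; 24 h compound exposure, 24-well. Readout: reporter mRNA via RT-PCR + capillary electrophoresis, fluorescence. Positive fit vs DMSO baseline.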

The nature of experiment [6]: ATG_M_19_XSP2: Attagene TRANS-FACTORIAL Multi-Species (XSP2) HepG2 Assay for M32 Transcription Factor (Internal Marker) (AID 2283822). In short, it runs like this: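 Internal background marker in a multi-species nuclear receptor TRANS panel: transfected HepG2 cells exposed 24 h, with 3 nM 6-alpha-fluorotestosterone and 1.5 nM norgestrel present. Readout is RT-PCR of reporter transcripts resolved by capillary electrophoresis, gain-of-signal versus DMSO.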

Experiment [7] has as its system zebrafish Estrogen Receptor (ER2b), gene 317733. In words: ATG_zfER2b_XSP2: Attagene TRANS-FACTORIAL Multi-Species (XSP2) HepG2 Assay for zebrafish Estrogen Receptor (ER2b) (AID 2283823).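 Also: fitted upward as reporter gain over DMSO so potency reflects activation.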 The method, boiled down:
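Cells used were HepG2, transiently transfected with chimeric nuclear receptor-Gal4 reporter units. After 24 h of chemical treatment, reporter transcripts were amplified by RT-PCR, labelled and sized by capillary electrophoresis, with induction analysed relative to DMSO.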

For experiment [8], the system named is frog Estrogen Receptor (ER2), gene 100174814. In words: ATG_frER2_XSP2: Attagene TRANS-FACTORIAL Multi-Species (XSP2) HepG2 Assay for frog Estrogen Receptor (ER2) (AID 2283828). The method, boiled down: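 Human liver HepG2, transient MRTU transfection (TRANS format, exogenous NR–Gal4). 24 h cpd exposure. Total RNA → RT → PCR → FAM label → HpaI cut → CE. Positive direction vs DMSO.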

Experiment [9] concerns the target Peroxisome proliferator-activated receptor gamma (Homo sapiens) (UniProt P37231). In words: ATG_hPPARg_XSP2: Attagene TRANS-FACTORIAL Multi-Species (XSP2) HepG2 Assay for human Peroxisome Proliferator-activated Receptor gamma (PPARg) (AID 2283829).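 Also: actives raise reporter mRNA above DMSO so AC50 reflects PPARg activation.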 In short, it runs like this: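 After transfecting HepG2 with GAL4-UAS reporter constructs, cells are dosed for 24 h; total RNA is reverse-transcribed, PCR-amplified, FAM-labeled, HpaI-digested and resolved by capillary electrophoresis. Activity is measured as mRNA induction relative to DMSO.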

For experiment [10], the target named is mouse Peroxisome Proliferator-activated Receptor gamma (PPARg), Pparg (gene 19016) (UniProt P37238). In words: ATG_mPPARg_XSP2: Attagene TRANS-FACTORIAL Multi-Species (XSP2) HepG2 Assay for mouse Peroxisome Proliferator-activated Receptor gamma (PPARg) (AID 2283830).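 Also: hits are gains in reporter mRNA above DMSO so AC50 marks activation.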 In short, it runs like this:
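HepG2 cells transiently transfected with GAL4-UAS reporter units for chimeric NR-Gal4 proteins including mouse PPARg, exposed 24 h; medium contained 3 nM 6-alpha-fluorotestosterone and 1.5 nM norgestrel. Reporter mRNA quantified by RT-PCR, HpaI digestion and capillary electrophoresis, vs DMSO.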

Experiment [11] addresses Nuclear receptor subfamily 1 group I member 2 (Mus musculus) (UniProt O54915). In words: ATG_mPXR_XSP2: Attagene TRANS-FACTORIAL Multi-Species (XSP1) HepG2 Assay for mouse Pregnane X Receptor (PXR) (AID 2283831). The method, boiled down:
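Reporter transcripts were quantified by RT-PCR, FAM primer extension, HpaI digestion and capillary electrophoresis after 24 h of chemical exposure in transiently transfected HepG2 cells carrying chimeric receptor-GAL4 constructs; DMSO served as baseline.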

Experiment [12] deals with zebrafish Thyroid Hormone Receptor alpha (TRa), thraa (gene 30670) (UniProt Q98867). In words: ATG_zfTRa_XSP2: Attagene TRANS-FACTORIAL Multi-Species (XSP1) HepG2 Assay for zebrafish Thyroid Hormone Receptor alpha (TRa) (AID 2283832).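 Also: actives raise zebrafish TRa-Gal4 reporter transcript above DMSO baseline.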 In short, it runs like this: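 HepG2 transiently transfected with GAL4-UAS reporter units and chimeric zebrafish TRa-Gal4; reporter mRNA quantified after 24 h dosing by RT-PCR, HpaI digestion and capillary electrophoresis fluorescence. Gain of signal vs DMSO; XSP2 medium contains 3 nM 6-alpha-fluorotestosterone, 1.5 nM norgestrel.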

Experiment [13] deals with zebrafish Peroxisome Proliferator-activated Receptor gamma (PPARg), gene 557037. In words: ATG_zfPPARg_XSP2: Attagene TRANS-FACTORIAL Multi-Species (XSP2) HepG2 Assay for zebrafish Peroxisome Proliferator-activated Receptor gamma (PPARg) (AID 2283833).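 Also: actives increase reporter signal over DMSO so AC50 reflects activation.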 In short, it runs like this:
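Multi-species TRANS format in HepG2, 24 h dosing; medium also contained 3 nM 6-alpha-fluorotestosterone and 1.5 nM norgestrel to stimulate androgen receptor. Zebrafish PPARg-GAL4 induced reporter mRNA was measured by RT-PCR/capillary electrophoresis.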

Experiment [14] deals with zebrafish Thyroid Hormone Receptor beta (TRb), thrb (gene 30607) (UniProt Q9PVE4). In words: ATG_zfTRb_XSP2: Attagene TRANS-FACTORIAL Multi-Species (XSP1) HepG2 Assay for zebrafish Thyroid Hormone Receptor beta (TRb) (AID 2283836). In short, it runs like this:
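HepG2 cells transiently transfected with chimeric zebrafish TRb-GAL4 reporter units, dosed 24 h with 3 nM 6-alpha-fluorotestosterone and 1.5 nM norgestrel present. Reporter mRNA quantified by RT-PCR and capillary electrophoresis; gain fitted against DMSO.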

Experiment [15] can be described thus: ATG_XTT_Cytotoxicity_XSP2: Cytotoxicity Assessment in the Attagene TRANS-FACTORIAL Multi-Species (XSP2) HepG2 Assay (AID 2283837). In short, it runs like this:
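HepG2 cells, transiently transfected with multiple reporter constructs, exposed to chemical for 24 h. Cell number assessed with XTT fluorescence read-out; loss of signal fitted relative to DMSO.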

Experiment [16] addresses GAL4 Transcription Factor (Internal Marker), GAL4 (gene 855828) (UniProt P04386). In words: ATG_GAL4_XSP2: Attagene TRANS-FACTORIAL Multi-Species (XSP2) HepG2 Assay for GAL4 Transcription Factor (Internal Marker) (AID 2283814).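 Also: GAL4 reporter mRNA background control in MRTU transfected cells not a receptor target.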 In short, it runs like this:
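HepG2 cells transiently transfected with GAL4-UAS reporter units, stimulated with 3 nM 6-alpha-fluorotestosterone plus 1.5 nM norgestrel, dosed 24 h. Reporter mRNA by RT-PCR/capillary electrophoresis; gain-of-signal fit versus DMSO, background control.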

The test system of experiment [17] is chicken Androgen Receptor (AR), gene 422165. In words: ATG_chAR_XSP2: Attagene TRANS-FACTORIAL Multi-Species (XSP2) HepG2 Assay for chicken Androgen Receptor (AR) (AID 2283819).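 Also: hits raise reporter mRNA above DMSO so potency is for activation.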 The method, boiled down:
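HepG2 cells transiently transfected with chicken AR–GAL4 chimeric reporter constructs, stimulated with 3 nM 6-alpha-fluorotestosterone plus 1.5 nM norgestrel, dosed 24 h. Reporter mRNA quantified by RT-PCR and capillary electrophoresis; gain of signal fitted versus DMSO.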

The target of experiment [18] is Estrogen receptor (Homo sapiens) (UniProt P03372). In words: ATG_hERa_XSP2: Attagene TRANS-FACTORIAL Multi-Species (XSP2) HepG2 Assay for human Estrogen Receptor (ERa) (AID 2283827). The method, boiled down: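 HepG2 cells transiently transfected with multiplexed GAL4-UAS reporters driven by chimeric receptor-Gal4 proteins, dosed 24 h with 3 nM 6-alpha-fluorotestosterone and 1.5 nM norgestrel present. Reporter mRNA by RT-PCR and capillary electrophoresis; gain-of-signal fit versus DMSO.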

The subject of experiment [19] is turtle Thyroid Hormone Receptor, alpha (TRa), gene 101949057. In words: ATG_trTRa_XSP2: Attagene TRANS-FACTORIAL Multi-Species (XSP1) HepG2 Assay for turtle Thyroid Hormone Receptor, alpha (TRa) (AID 2283834).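 Also: hits raise reporter mRNA over the DMSO baseline so AC50 marks activators.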 The method, boiled down:
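Transfection of HepG2 with multiple reporter transcription units, then chemical dosing for 24 h. Total RNA was reverse-transcribed, reporter sequences PCR-amplified and FAM-labelled, then sized by capillary electrophoresis. DMSO served as baseline.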

Experiment [20] is described as follows: ATG_M_61_XSP2: Attagene TRANS-FACTORIAL Multi-Species (XSP2) HepG2 Assay for M61 Transcription Factor (Internal Marker) (AID 2283835; active = hit-call score of the fitted dose curve at least 0.9, where 1 is the maximum; inactive = score below 0.9;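 also: active means a rise in signal above the DMSO baseline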). The method, boiled down: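 HepG2 cells transiently transfected with multiple GAL4-UAS reporter units; 3 nM 6-alpha-fluorotestosterone and 1.5 nM norgestrel present to stimulate androgen receptor. After 24 h compound exposure, reporter mRNA measured by RT-PCR and capillary electrophoresis fluorescence, gain-of-signal versus DMSO baseline.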

zebrafish Thyroid Hormone Receptor beta (TRb), thrb (gene 30607), sequence (Q9PVE4 whole entry, looked up, the tested form may be a part): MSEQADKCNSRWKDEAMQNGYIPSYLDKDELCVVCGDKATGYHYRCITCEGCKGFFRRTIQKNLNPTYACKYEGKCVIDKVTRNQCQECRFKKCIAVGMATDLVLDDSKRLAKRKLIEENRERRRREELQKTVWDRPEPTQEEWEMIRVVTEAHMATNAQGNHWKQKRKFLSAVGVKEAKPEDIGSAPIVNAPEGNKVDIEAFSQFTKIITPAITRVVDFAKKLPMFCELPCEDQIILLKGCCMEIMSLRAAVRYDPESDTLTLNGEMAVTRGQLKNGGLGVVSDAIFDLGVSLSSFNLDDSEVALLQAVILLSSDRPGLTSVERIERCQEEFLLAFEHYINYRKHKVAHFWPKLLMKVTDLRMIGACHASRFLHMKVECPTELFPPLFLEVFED
zebrafish Thyroid Hormone Receptor alpha (TRa), thraa (gene 30670), sequence (Q98867 whole entry, looked up, the tested form may be a part): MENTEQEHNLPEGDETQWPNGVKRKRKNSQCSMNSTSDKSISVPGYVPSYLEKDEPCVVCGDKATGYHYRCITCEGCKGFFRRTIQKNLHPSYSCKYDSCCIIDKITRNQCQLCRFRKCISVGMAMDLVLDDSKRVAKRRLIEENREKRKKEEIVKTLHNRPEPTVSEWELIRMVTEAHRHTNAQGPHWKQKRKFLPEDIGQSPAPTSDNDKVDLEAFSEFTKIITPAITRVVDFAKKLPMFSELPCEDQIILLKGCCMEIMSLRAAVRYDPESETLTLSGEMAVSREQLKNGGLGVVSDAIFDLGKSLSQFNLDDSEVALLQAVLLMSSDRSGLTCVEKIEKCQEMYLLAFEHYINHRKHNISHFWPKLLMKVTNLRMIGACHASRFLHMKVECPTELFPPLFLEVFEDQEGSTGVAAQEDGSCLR
chicken Estrogen Receptor (ERa), ESR1 (gene 396099), sequence (P06212 whole entry, looked up, the tested form may be a part): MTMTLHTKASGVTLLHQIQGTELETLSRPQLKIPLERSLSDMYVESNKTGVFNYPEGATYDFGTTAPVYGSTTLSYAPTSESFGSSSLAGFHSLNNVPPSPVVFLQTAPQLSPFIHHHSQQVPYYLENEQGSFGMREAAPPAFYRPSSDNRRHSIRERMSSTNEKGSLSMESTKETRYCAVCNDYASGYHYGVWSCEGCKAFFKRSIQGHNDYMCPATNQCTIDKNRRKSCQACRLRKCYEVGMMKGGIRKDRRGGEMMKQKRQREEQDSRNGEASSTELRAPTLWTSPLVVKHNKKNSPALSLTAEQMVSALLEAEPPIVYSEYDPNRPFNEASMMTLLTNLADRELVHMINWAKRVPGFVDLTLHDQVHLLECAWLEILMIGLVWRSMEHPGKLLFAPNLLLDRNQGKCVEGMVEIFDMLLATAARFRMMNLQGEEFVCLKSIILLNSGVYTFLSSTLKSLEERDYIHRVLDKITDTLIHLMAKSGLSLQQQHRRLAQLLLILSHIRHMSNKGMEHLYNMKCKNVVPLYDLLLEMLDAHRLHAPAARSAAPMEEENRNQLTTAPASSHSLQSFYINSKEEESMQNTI
mouse Peroxisome Proliferator-activated Receptor gamma (PPARg), Pparg (gene 19016), sequence (P37238 whole entry, looked up, the tested form may be a part): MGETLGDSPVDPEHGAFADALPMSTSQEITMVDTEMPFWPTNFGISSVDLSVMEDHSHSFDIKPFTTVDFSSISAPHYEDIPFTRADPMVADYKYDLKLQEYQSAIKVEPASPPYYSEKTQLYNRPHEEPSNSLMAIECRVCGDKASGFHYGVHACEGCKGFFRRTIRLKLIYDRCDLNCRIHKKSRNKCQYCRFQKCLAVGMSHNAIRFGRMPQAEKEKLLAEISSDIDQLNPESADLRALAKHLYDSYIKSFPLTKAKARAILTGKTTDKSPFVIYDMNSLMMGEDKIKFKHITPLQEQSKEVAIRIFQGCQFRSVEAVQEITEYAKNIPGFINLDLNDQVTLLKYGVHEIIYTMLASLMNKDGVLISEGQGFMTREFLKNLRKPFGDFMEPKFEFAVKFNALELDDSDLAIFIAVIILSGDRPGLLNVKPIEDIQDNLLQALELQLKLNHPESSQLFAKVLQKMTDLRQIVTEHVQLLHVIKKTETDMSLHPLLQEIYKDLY
Nuclear receptor subfamily 1 group I member 2 (Mus musculus), sequence (O54915 whole entry, looked up, the tested form may be a part): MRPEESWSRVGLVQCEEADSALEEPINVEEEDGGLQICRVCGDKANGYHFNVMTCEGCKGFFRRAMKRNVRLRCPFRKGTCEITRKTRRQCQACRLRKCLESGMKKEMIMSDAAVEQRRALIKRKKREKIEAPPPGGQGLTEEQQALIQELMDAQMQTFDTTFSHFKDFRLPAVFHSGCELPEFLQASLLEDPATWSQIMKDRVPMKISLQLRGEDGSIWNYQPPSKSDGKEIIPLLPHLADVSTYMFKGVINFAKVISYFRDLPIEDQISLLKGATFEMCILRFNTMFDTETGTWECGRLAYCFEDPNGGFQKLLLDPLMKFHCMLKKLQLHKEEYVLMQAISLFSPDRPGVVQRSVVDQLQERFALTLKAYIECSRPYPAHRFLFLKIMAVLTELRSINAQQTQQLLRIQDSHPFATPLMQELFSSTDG
Estrogen receptor beta (Homo sapiens), sequence (Q92731 whole entry, looked up, the tested form may be a part): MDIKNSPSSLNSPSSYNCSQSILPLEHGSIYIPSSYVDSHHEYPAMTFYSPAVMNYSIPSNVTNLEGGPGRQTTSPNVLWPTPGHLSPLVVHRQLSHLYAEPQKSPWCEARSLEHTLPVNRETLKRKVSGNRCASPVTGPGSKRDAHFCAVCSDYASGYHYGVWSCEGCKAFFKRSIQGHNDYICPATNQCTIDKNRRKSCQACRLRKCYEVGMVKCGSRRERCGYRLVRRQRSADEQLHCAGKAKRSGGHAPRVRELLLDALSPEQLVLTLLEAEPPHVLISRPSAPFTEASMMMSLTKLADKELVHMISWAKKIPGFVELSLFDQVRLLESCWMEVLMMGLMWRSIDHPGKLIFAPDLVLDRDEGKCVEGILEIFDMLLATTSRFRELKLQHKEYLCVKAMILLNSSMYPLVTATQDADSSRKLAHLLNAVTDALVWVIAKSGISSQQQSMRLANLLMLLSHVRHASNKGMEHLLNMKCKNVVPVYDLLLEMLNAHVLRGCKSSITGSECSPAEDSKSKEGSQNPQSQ
zebrafish Estrogen Receptor (ER1), esr1 (gene 259252), sequence (P57717 whole entry, looked up, the tested form may be a part): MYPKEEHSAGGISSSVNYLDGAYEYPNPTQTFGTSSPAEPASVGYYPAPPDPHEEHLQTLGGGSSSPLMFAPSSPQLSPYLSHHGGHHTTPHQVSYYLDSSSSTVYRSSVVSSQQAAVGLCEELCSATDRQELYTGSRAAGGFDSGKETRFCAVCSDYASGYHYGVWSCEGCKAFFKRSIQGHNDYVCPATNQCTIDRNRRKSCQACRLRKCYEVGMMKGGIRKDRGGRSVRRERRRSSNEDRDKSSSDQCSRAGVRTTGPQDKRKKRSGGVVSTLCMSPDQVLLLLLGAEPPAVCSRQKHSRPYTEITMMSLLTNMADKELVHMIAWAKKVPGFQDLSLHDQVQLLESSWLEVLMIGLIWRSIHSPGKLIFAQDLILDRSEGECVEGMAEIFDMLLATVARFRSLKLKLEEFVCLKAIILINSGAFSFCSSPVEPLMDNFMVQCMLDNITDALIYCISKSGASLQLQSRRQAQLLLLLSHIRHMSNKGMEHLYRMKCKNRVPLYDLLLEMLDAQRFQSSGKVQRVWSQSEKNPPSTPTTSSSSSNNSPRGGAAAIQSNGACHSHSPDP
Peroxisome proliferator-activated receptor gamma (Homo sapiens), sequence (P37231 whole entry, looked up, the tested form may be a part): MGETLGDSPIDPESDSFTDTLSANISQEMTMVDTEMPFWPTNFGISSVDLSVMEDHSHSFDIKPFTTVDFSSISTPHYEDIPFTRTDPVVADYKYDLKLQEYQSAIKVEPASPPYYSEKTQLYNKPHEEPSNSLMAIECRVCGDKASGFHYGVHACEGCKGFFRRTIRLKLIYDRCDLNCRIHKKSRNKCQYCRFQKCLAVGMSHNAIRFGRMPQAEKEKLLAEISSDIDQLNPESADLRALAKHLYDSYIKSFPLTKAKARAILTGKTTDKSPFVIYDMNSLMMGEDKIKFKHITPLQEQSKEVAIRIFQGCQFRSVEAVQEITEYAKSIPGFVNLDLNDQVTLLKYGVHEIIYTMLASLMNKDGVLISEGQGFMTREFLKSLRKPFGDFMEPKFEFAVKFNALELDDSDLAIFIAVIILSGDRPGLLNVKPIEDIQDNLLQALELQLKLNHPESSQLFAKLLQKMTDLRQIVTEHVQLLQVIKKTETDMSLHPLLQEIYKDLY
GAL4 Transcription Factor (Internal Marker), GAL4 (gene 855828), sequence (P04386 whole entry, looked up, the tested form may be a part): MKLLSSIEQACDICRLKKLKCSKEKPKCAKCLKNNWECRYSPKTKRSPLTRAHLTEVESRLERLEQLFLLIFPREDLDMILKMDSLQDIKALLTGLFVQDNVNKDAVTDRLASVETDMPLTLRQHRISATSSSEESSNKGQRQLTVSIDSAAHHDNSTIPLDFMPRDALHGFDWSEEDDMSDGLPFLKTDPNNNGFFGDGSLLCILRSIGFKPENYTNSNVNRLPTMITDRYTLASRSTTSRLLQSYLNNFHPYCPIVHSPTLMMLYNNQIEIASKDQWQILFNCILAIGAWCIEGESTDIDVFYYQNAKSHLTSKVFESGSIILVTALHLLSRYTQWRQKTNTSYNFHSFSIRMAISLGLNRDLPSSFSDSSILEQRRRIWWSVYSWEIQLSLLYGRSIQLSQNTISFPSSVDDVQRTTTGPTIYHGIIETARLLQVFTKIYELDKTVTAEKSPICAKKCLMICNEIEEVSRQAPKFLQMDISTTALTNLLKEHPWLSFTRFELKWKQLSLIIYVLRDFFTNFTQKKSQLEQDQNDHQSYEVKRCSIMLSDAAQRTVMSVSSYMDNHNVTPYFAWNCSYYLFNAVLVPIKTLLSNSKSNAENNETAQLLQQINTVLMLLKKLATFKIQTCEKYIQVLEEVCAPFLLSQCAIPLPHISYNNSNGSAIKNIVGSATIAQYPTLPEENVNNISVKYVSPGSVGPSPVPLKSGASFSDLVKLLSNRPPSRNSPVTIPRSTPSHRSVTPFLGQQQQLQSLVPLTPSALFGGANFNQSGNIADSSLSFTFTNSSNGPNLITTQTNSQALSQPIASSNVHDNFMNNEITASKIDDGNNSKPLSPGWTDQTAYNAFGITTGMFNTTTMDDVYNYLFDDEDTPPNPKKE

Turning to `Clc1nc(Cl)c(Cl)c(Cl)c1Cl`, the molecule was classed as inactive in experiment [1], in experiment [2], in [4], in experiment [5], in experiment [6] and in [7]. For the same molecule, the call in experiment [11], in experiment [12], in [13], in experiment [14] and in experiment [15] was inactive. The half-maximal activity concentration (AC50) was 26.6 µM (active) and 86.3 µM (active) in experiment [3]; 100 µM (active) in [5]; 184 µM (active) in [7]; 26 µM (active) in experiment [8]; 1.04 µM (active) and 14.9 µM (active) in experiment [9]; 1.48 µM (active) and 2.05 µM (active) in experiment [10].

Consider `O=P(OC(CCl)CCl)(OC(CCl)CCl)OC(CCl)CCl`, for which the call in experiment [1], in experiment [16], in [2], in [3], in [17] and in experiment [5] was inactive. Further, the call in experiment [7], in [8], in experiment [12], in [13], in [19] and in experiment [20] was inactive. Also, in experiment [14], the call was inactive. The AC50 in experiment [18] is 7.39 µM (active); in experiment [9], 50.5 µM (active); in experiment [10], 26.2 µM (active); in experiment [11] it was 703 nM (active).

Take `Oc1ccc2c(c1)-c1ccccc1C2`: the half-maximal activity concentration (AC50) is 5.52 µM (active) and 2.58 µM (active) in experiment [1]; 14.7 µM (active) and 6.87 µM (active) in experiment [2]; 4.69 µM (active) and 2.17 µM (active) in experiment [3]; 2.55 µM (active) in [4]; 4.78 µM (active) and 2.89 µM (active) in experiment [5]; 21.4 µM (active) and 12.1 µM (active) in experiment [7]. Further, the AC50 in [8] is 6.95 µM (active) and 3.52 µM (active); in [9], 19.8 µM (active) and 28.4 µM (active); in experiment [10], 43.9 µM (active) and 49.3 µM (active); in [11], 17.1 µM (active) and 44.2 µM (active). Also, the outcome in experiment [4], in [12], in experiment [19], in experiment [20], in experiment [14] and in [15] was inactive.

One may read the AC50 as the midpoint of the concentration-response curve, whichever way the signal moves.
